Results filed as inconclusive are left out. Where a call stands in place of a potency, no number is given. The source made the active and inactive calls. Calls come from the whole dose curve; as a rule, active = well fitted inhibition curve with a large enough effect; inconclusive = small, poorly fitted or top-dose-only effect; inactive = no such curve, though single readings can be large or run the other way.
These molecules were tested against Chromobox protein homolog 1 (Homo sapiens) (UniProt P83916) (assay: qHTS Validation Assay for Inhibitors of HP1-beta Chromodomain Interactions with Methylated Histone Tails (AID 488953; note: nearly all actives have a fitted effect of over 50% in size)). Conditions: HP1-beta chromodomain / methylated histone peptide binding assay; series mostly up to 114 µM.
From the text: As our understanding of epigenetics expands, it is becoming clear that players in this field are potential targets for drug development. This area of epigenetic therapy has established applications for the treatment of cancer and neurological diseases. We have been involved in this field for a number of years and have performed high-throughput screens to identify the first small molecule inhibitors of protein methyltransferases. These methyltransferases target multiple substrates, and thus regulate many arms of an epigenetic pathway. The methylation of different substrates often generates docking sites for effector proteins that harbor binding domains (chromo, tudor, PHD, MBT and ANK repeats).
It has been proposed that the binding sites generated for different proteins by these post-translational modifcations mediate downstream effects on chromatin. Consistent with this theory, di- and tri-methylation of histone H3K9 facilitates the binding of heterochromatin protein HP1. The HP1 protein harbors a chromodomain that is responsible for the methyl-dependent interaction between HP1 and lysine 9 of histone H3. HP1 was first described in flies as a heterochromatin associated protein that can regulate gene silencing. It harbors a chromodomain that binds H3K9me3. In addition, it harbors a chromoshadow domain that interacts with a large number of proteins that are involved in heterochromatin formation and gene repression. There are three highly related HP1 isoforms. All three variants are associated with pericentric heterochromatin and it is not clear whether they have specific or redundant functions. MPP8 is also involved in the repression of gene in euchromatic regions (unpublished data) and like HP1 its chromodomain binds H3K9me3. MPP8 harbors an ankyrin repeat region that is likely involved in binding and recruiting interacting proteins with transcriptional repressive function, much like the chromoshadow domain of HP1 does.
We hypothesize that by inhibiting specific protein-protein interactions we will be able to develop compounds that block a single arm of an epigenetic pathway. The specificity attained by blocking a single protein-protein interaction will be far greater than that attained by blocking the enzyme that regulates one of many interactions.
Low-affinity protein-protein interactions (Kd in the single- to double-digit micromolar range) such as those discussed here have been very difficult to assay by traditional techniques such as fluorescence polarization or fluorescence resonance energy transfer. We have developed a sensitive chemiluminescence-based assay (Quinn, et al. 2009), which serves as the starting point for this project.
The following is a validation assay to identify lead compounds that can block methyl-dependent protein-protein interactions (specifically HP1-beta), which can be used as probes to analyze these methyl-driven interactions and perhaps even developed into targeted epigenetic therapies.
Assay Provider: Mark T. Bedford, MD Anderson
Screening Center PI: Austin, C.P.
Screening Center: NIH Chemical Genomics Center [NCGC]
To each well, 2 uL of HP1-beta protein (final 50 nM) and 1 uL biotinylated histone peptide trimethylated at Lys9 [b-H3(1-18)K9me3] (final 50 nM) was added in 1x PBS buffer, pH 7.4, containing 0.01% Tween-20 using a nanoliter dispenser. Formation of a protein-peptide complex proceeded at room temperature for 30 min. A Kalypsys pin-tool was employed to transfer 23 nL of library compound solution in DMSO to each well. Aurintricarboxylic acid (ATA) was used as an intraplate control with a 12-point titration in duplicate. Following a 30 min incubation of the protein-peptide complex with compounds at room temperature, a mixture of 40 ug/mL each streptavidin-coated donor and nickel chelate acceptor AlphaScreen beads (final 10 ug/mL) was added in a 1 uL dispense for a final volume of 4 uL. Plates were incubated protected from the light for 30 min at room temperature. […]
Potency is the fitted concentration of half-maximal effect.

Chain of Chromobox protein homolog 1 (Homo sapiens) (P83916 whole entry, looked up): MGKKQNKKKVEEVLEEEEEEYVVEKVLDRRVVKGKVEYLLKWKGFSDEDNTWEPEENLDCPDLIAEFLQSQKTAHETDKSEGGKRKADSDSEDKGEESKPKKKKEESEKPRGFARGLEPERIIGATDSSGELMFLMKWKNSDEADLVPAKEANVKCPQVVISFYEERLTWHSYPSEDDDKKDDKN

How did the Potency turn out when `CN(C)CCC(c1ccc(Cl)cc1)c1ccccn1` (stereo not given) was run?
The Potency was “inactive”.

With `CCCCCCCCCCCCCCCCCC(=O)OC(CC(=O)O)C[N+](C)(C)C` (stereo not given) as the molecule, how does the Potency read?
Its Potency is “inactive”.

Which Potency does the source give for `CN(C)C(N)=NCCC[C@H](N)C(=O)O` here?
Its Potency is “inactive”.

How did the Potency turn out when `O=C1NC(O)=NC1(c1ccccc1)c1ccccc1` was run?
Its Potency is “inactive”.

Which Potency does the source give for `O=C(Nc1ccccc1)c1cc([N+](=O)[O-])ccc1Cl` here?
The Potency was “inactive”.

With `NCCNC(=O)c1ncsc1-c1cccc(F)c1` as the molecule, how does the Potency read?
The Potency was “inactive”.

Which Potency does the source give for `c1ccc(-c2ccccn2)nc1` here?
The Potency was “inactive”.

`Nc1ncnc2c1ncn2[C@@H]1O[C@H](COP(=O)(O)OP(=O)(O)OP(=O)(O)OP(=O)(O)OC[C@@H]2O[C@H](n3cnc4c(N)ncnc43)[C@@H](O)[C@H]2O)[C@@H](O)[C@H]1O` was tested. Which Potency did it give?
Its Potency is “inactive”.

`N=C(N)SCCc1ccc(CCSC(=N)N)cc1` was tested. Which Potency did it give?
The Potency was “inactive”.

How did the Potency turn out when `CN(C)c1nc2c(Br)c(Br)c(Br)c(Br)c2[nH]1` was run?
Its Potency is “inactive”.

With `NCCCS(=O)(=O)O` as the molecule, how does the Potency read?
Its Potency is “inactive”.

For `CC(=O)N[C@H](C(=O)O)C(C)(C)SN=O`, which Potency is on record?
Its Potency is “inactive”.

Which Potency does the source give for `CSc1ccccc1N1CCN(CCCCCC(=O)NC2CCCc3ccccc32)CC1` (stereo not given) here?
Its Potency is 50.1 µM (active).

How did the Potency turn out when `CC1(C)CCC=[N+]1[O-]` was run?
The Potency was “inactive”.

Which Potency does the source give for `CCCCC/C=C\CC(O)/C=C/c1cccc(CC(O)CCCCO)n1` (stereo not given) here?
The Potency was 0.0075 µM (active).

For `c1cnc2c(c1)ccc1cccnc12`, which Potency is on record?
Its Potency is “inactive”.

Which Potency does the source give for `OCC1O[C@H]([S-])[C@H](O)[C@@H](O)[C@@H]1O.[Au+]` (stereo not given in full) here?
The Potency was 2 µM (active).

With `Cc1cc(NC2CCCCC2)nc(-n2nc(C)cc2C)n1` as the molecule, how does the Potency read?
The Potency was “inactive”.

For `N#C/C(=C\c1c[nH]c2ccccc12)C(=O)c1ccc(O)c(O)c1`, which Potency is on record?
The Potency was 3.55 µM (active).

For `N#C/C(=C\c1ccc(O)c(O)c1)C(=O)NCc1ccccc1`, which Potency is on record?
The Potency was 10 µM (active).

For `NS(=O)(=O)C#Cc1ccccc1`, which Potency is on record?
Its Potency is “inactive”.

How did the Potency turn out when `O=C(c1ccc(Cl)cc1)N1CCN(c2ccc([N+](=O)[O-])c3ncccc23)CC1` was run?
The Potency was “inactive”.

`C[C@@H](NC(=O)/C(C#N)=C/c1ccc(O)c(O)c1)c1ccccc1` was tested. Which Potency did it give?
The Potency was 8.91 µM (active).

With `O=C(O)c1cc(=O)c2c(Cl)cc(Cl)cc2[nH]1` as the molecule, how does the Potency read?
The Potency was “inactive”.

Which Potency does the source give for `COc1cccc(C(=O)NCCN2CCN(c3ccc(Cl)cc3)CC2)c1` here?
The Potency was “inactive”.

Which Potency does the source give for `C#C[C@]1(O)CC[C@H]2[C@@H]3CCC4=Cc5oncc5CC4(C)[C@H]3CCC21C` (stereo not given in full) here?
The Potency was “inactive”.

For `CC(=O)/C=C1\C(=O)N(C)c2ccccc21`, which Potency is on record?
Its Potency is 0.0532 µM (active).

For `CC(C)NCC(O)COc1cccc2ccccc12` (stereo not given), which Potency is on record?
The Potency was “inactive”.

For `OCC1O[C@H](O)C(Cl)C(O)C1O` (stereo not given in full), which Potency is on record?
The Potency was “inactive”.

For `COc1cc2nc(N3CCN(C(=O)OCc4ccccc4)C(C(=O)NC(C)(C)C)C3)nc(N)c2cc1OC` (stereo not given), which Potency is on record?
Its Potency is “inactive”.

`Fc1ccc(C(OCCCc2cnc[nH]2)c2ccc(F)cc2)cc1` was tested. Which Potency did it give?
Its Potency is 39.8 µM (active).

`Oc1cc2c(cc1O)CN(C(=S)NCCc1ccc(Cl)cc1)CCC2` was tested. Which Potency did it give?
Its Potency is 44.7 µM (active).

With `NCCCCCCCCCCN` as the molecule, how does the Potency read?
Its Potency is “inactive”.

For `NC(CCCP(=O)(O)O)C(=O)O` (stereo not given), which Potency is on record?
Its Potency is “inactive”.

Which Potency does the source give for `O=C1O/C(=C/Br)CCC1c1cccc2ccccc12` (stereo not given) here?
Its Potency is “inactive”.

With `NC(=O)C1=CN(C2OC(COP(=O)(O)OP(=O)(O)OC[C@H]3O[C@@H](n4cnc5c(N)ncnc54)[C@H](OP(=O)(O)O)[C@@H]3O)C(O)C2O)C=CC1` (stereo not given in full) as the molecule, how does the Potency read?
Its Potency is 0.0053 µM (active).

`COc1ccc2c(c1)CCC1C2CC[C@@]2(C)C1CC[C@@H]2NCCCCCCN1C(=O)CCC1=O` (stereo not given in full) was tested. Which Potency did it give?
Its Potency is “inactive”.

For `N.N.N.N.N.N.N.N.N.N.N.N.N.N.O.O.[Ru+4].[Ru+5].[Ru+5]`, which Potency is on record?
The Potency was 4.47 µM (active).

How did the Potency turn out when `C[N+](C)(CCCCCC[N+](C)(C)CCCN1C(=O)c2cccc3cccc(c23)C1=O)CCCN1C(=O)c2cccc3cccc(c23)C1=O` was run?
The Potency was “inactive”.

How did the Potency turn out when `O=C1C(SCCO)=C(SCCO)C(=O)c2ccccc21` was run?
The Potency was 10 µM (active).
